Experimental data published in PubChem BioAssay (NCI).
Compounds without any hit were thinned out: in the full panel of roughly 79,000, 15% have a hit. Active and inactive are the calls of the source. No stated cut-off is given here; in the data, active means growth inhibition above about 70%; inactive means the rest.

Experiments:
[1] = NCI Yeast Anticancer Drug Screen. Data for the rad52 strain (AID 147);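 further: 0% = growth of vehicle-treated control cultures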; conditions: S. cerevisiae rad52 mutant growth inhibition, stronger effect = higher value
Summary of the method: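 Here a repair-compromised yeast strain receives each compound; its growth is then quantified and normalised to vehicle-only controls.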

[2] = NCI Yeast Anticancer Drug Screen. Data for the wt1 strain (AID 149);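 further: 0% = growth of vehicle-treated wt1 cultures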; conditions: S. cerevisiae wt1 strain (SPY 50644) growth inhibition, stronger effect = higher value
Summary of the method: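 Using yeast strain wt1, compound-induced growth inhibition was determined against vehicle-treated cultures.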

[3] = NCI Yeast Anticancer Drug Screen. Data for the rad50EPP+ strain (AID 151);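 further: 0% = growth of vehicle-treated control cultures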; conditions: S. cerevisiae rad50 mutant strain, stronger effect = higher value
Summary of the method: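 Read-out is yeast growth inhibition relative to vehicle; cells used were the rad50EPP+ strain.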

[4] = NCI Yeast Anticancer Drug Screen. Data for the mgt1 strain (AID 153); conditions: S. cerevisiae mgt1 mutant growth inhibition, stronger effect = higher value
Summary of the method: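 Measured: inhibition of mgt1 yeast growth by compound, normalized to vehicle-treated cultures.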

[5] = NCI Yeast Anticancer Drug Screen. Data for the rad50 strain (AID 155);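 further: 0% = growth of vehicle-only cultures of the same strain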; conditions: S. cerevisiae rad50 strain growth inhibition, stronger effect = higher value
Summary of the method: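 Relative growth inhibition (compound vs vehicle) was measured in yeast with a defined repair-gene alteration.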

[6] = NCI Yeast Anticancer Drug Screen. Data for the mec2-1 strain (AID 157); conditions: S. cerevisiae mec2-1 strain, stronger effect = higher value
Summary of the method: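 Using mec2-1 yeast: add compound, measure growth, express inhibition versus vehicle-treated cultures.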

[7] = NCI Yeast Anticancer Drug Screen. Data for the rad14 strain (AID 159);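 further: 0% = growth of vehicle-treated control cultures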; conditions: S. cerevisiae rad14 strain growth inhibition, stronger effect = higher value
Summary of the method: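 Screen for anticancer potential: a yeast strain altered in DNA damage repair is grown with compound, and reduced growth is quantified against vehicle controls.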

[8] = NCI Yeast Anticancer Drug Screen. Data for the sgs1 mgt1 strain (AID 161);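 further: 0% = growth of cultures given vehicle only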; conditions: S. cerevisiae sgs1 mgt1 strain, stronger effect = higher value
Summary of the method: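 Growth of a repair-deficient yeast mutant was monitored after compound treatment and expressed as inhibition relative to vehicle-treated cultures.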

[9] = NCI Yeast Anticancer Drug Screen. Data for the CLN2oe strain (AID 163);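 further: 0% = growth of vehicle-only control cultures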; conditions: S. cerevisiae CLN2oe strain, stronger effect = higher value
Summary of the method: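 Whole-cell yeast growth assay. A strain engineered for altered cell-cycle control received compound, and inhibition relative to vehicle-treated cultures was recorded.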

[10] = NCI Yeast Anticancer Drug Screen. Data for the cln2 rad14 strain (AID 165);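 further: 0% = growth equal to vehicle treated cultures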; conditions: S. cerevisiae cln2 rad14 strain, stronger effect = higher value
Summary of the method: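 Yeast strain cln2 rad14, bearing defects in cell cycle control and DNA repair, serves as the test system; values reflect growth inhibition compared with vehicle.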

[11] = NCI Yeast Anticancer Drug Screen. Data for the bub3 strain (AID 167); conditions: S. cerevisiae bub3 mutant strain, stronger effect = higher value
Summary of the method: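 Screening used yeast with an engineered genetic alteration affecting cell cycle control. Compound-exposed cultures were compared with vehicle cultures, and reduced growth was taken as inhibition.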

[12] = NCI Yeast Anticancer Drug Screen. Data for the wt2 strain (AID 169);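 further: 0% = growth of vehicle-treated yeast cultures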; conditions: S. cerevisiae wt2 strain growth inhibition, stronger effect = higher value
Summary of the method: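 Treated yeast vs. vehicle-treated yeast: growth inhibition determined.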

[13] = NCI Yeast Anticancer Drug Screen. Data for the mlh1 strain (AID 171);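 further: 0% = growth of vehicle-treated control cultures of the same strain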; conditions: S. cerevisiae mlh1 strain growth inhibition, stronger effect = higher value
Summary of the method: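 A yeast strain with a defined genetic lesion serves as the test organism. Cultures receive compound or vehicle, and growth is measured.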

[14] = NCI Yeast Anticancer Drug Screen. Data for the sgs1 strain (AID 173);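 further: 0% = growth of vehicle-only control cultures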; conditions: S. cerevisiae sgs1 mutant, stronger effect = higher value
Summary of the method: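 A genetically defined yeast mutant is incubated with the test compound, and its growth is compared to that of the same strain given vehicle.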

[15] = NCI Yeast Anticancer Drug Screen. Data for the mlh1 rad18 strain (AID 175); conditions: S. cerevisiae mlh1 rad18 strain growth inhibition, stronger effect = higher value
Summary of the method: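 Steps: expose repair-defective yeast to compound; measure growth; express inhibition against vehicle-treated controls.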

[16] = NCI Yeast Anticancer Drug Screen. Data for the rad18 strain (AID 177); conditions: S. cerevisiae rad18 mutant growth inhibition, stronger effect = higher value
Summary of the method: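 Measured value is growth inhibition of a yeast strain bearing a DNA repair alteration, referenced to vehicle-treated cells.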

[17] = at 5.0 µM (retest, dose inferred, filed as 0.5)
[18] = at 50.0 µM (retest, dose inferred, filed as 5.0)

Measured: growth inhibition

COc1cccc2c1C(=O)c1c(O)c3c(c(O)c1C2=O)CC(O)(C(O)CO)CC3OC1CC(N2CCOCC2)C(O)C(C)O1 (stereo not drawn)
inactive: [5]; at 50.0 µM 56.9% | [8]; [17] 22% | [10]; [17] 18% | [10]; [18] 61% | [11]; [17] 25%
active: [1]; at 1.2 µM 96% | [1]; at 3.7 µM 96% | [1]; at 11.0 µM 96% | [1]; at 33.0 µM 96% | [1]; at 100.0 µM 96% | [2]; at 1.2 µM 96% | [2]; at 3.7 µM 96% | [2]; at 11.0 µM 97% | [2]; at 33.0 µM 97% | [2]; at 100.0 µM 97% | [3]; at 1.2 µM 84% | [3]; at 3.7 µM 96% | [3]; at 11.0 µM 97% | [3]; at 33.0 µM 97% | [3]; at 100.0 µM 97% | [4]; at 1.2 µM 97% | [4]; at 3.7 µM 97% | [4]; at 11.0 µM 97% | [4]; at 33.0 µM 98% | [4]; at 100.0 µM 97% | [5]; at 1.2 µM 96% | [5]; at 3.7 µM 97% | [5]; [17] 98% | [5]; at 11.0 µM 97% | [5]; at 33.0 µM 97% | [5]; [18] 98% | [5]; at 100.0 µM 97% | [6]; at 1.2 µM 97% | [6]; at 3.7 µM 97% | [6]; [17] 99% | [6]; at 11.0 µM 98% | [6]; at 33.0 µM 98% | [6]; [18] 99% | [6]; at 50.0 µM 91.3% | [6]; at 100.0 µM 98% | [7]; at 1.2 µM 95% | [7]; at 3.7 µM 96% | [7]; at 11.0 µM 96% | [7]; at 33.0 µM 97% | [7]; at 100.0 µM 97% | [8]; [18] 90% | [8]; at 50.0 µM 91.5% | [9]; at 1.2 µM 96% | [9]; at 3.7 µM 97% | [9]; at 11.0 µM 97% | [9]; at 33.0 µM 98% | [9]; at 100.0 µM 98% | [10]; at 50.0 µM 90.8% | [11]; at 1.2 µM 98% | [11]; at 3.7 µM 98% | [11]; at 11.0 µM 98% | [11]; at 33.0 µM 98% | [11]; [18] 93% | [11]; at 50.0 µM 93.5% | [11]; at 100.0 µM 98% | [12]; at 1.2 µM 96% | [12]; at 3.7 µM 97% | [12]; at 11.0 µM 96% | [12]; at 33.0 µM 97% | [12]; at 100.0 µM 98% | [13]; at 1.2 µM 97% | [13]; at 3.7 µM 97% | [13]; at 11.0 µM 97% | [13]; at 33.0 µM 98% | [13]; at 100.0 µM 98% | [14]; at 1.2 µM 97% | [14]; at 3.7 µM 97% | [14]; at 11.0 µM 97% | [14]; at 33.0 µM 98% | [14]; at 100.0 µM 98% | [15]; [17] 99% | [15]; [18] 98% | [15]; at 50.0 µM 91.1% | [16]; at 1.2 µM 96% | [16]; at 3.7 µM 96% | [16]; at 11.0 µM 97% | [16]; at 33.0 µM 97% | [16]; at 100.0 µM 98%

COc1nc2c(c(=O)n1C)N=C(c1ccccc1)[C@H](C(CC(=O)c1ccccc1)c1ccccc1)C(c1ccccc1)N2 (stereo partly drawn)
inactive: [1]; at 1.2 µM -2% | [1]; at 3.7 µM 13% | [1]; at 11.0 µM 34% | [1]; at 33.0 µM 31% | [1]; at 100.0 µM 60% | [2]; at 1.2 µM -27% | [2]; at 3.7 µM -20% | [2]; at 11.0 µM -19% | [2]; at 33.0 µM 6% | [2]; at 100.0 µM 46% | [3]; at 1.2 µM -16% | [3]; at 3.7 µM -30% | [3]; at 11.0 µM -46% | [3]; at 33.0 µM -17% | [3]; at 100.0 µM -35% | [4]; at 1.2 µM -53% | [4]; at 3.7 µM -38% | [4]; at 11.0 µM -9% | [4]; at 33.0 µM 34% | [4]; at 100.0 µM 60% | [5]; at 1.2 µM 6% | [5]; at 3.7 µM 3% | [5]; [17] 65% | [5]; at 11.0 µM 5% | [5]; at 33.0 µM 21% | [5]; at 50.0 µM 52.4% | [5]; at 100.0 µM 55% | [6]; at 1.2 µM -16% | [6]; at 3.7 µM -9%
active: [5]; [18] 94%
